Where a name gives a salt, the structure may show the parent alone.

For one assay, the system named is U2932 TK216-resistant clone 2. Briefly: cell proliferation relative to vehicle (% of vehicle); higher = less growth inhibition. The note with it: 500 nM; 72 h. The method in brief:
(§1)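 Each of 348 targeted inhibitors was tested at 500 nM or 50 nM for 72 h on U2932 cells, both parental and two clones resistant to an ETS-targeting agent. Readout was by MTT with absorbance read on a Cytation 3. Proliferation appears as percent of proliferating cells relative to vehicle (DMSO).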
Compound `Oc1cccc(-c2nc(N3CCOCC3)c3oc4ncccc4c3n2)c1` had a cell proliferation of 45.4.

The compound `C#Cc1cccc(Nc2ncnc3cc(OC)c(OCCCCCCC(=O)NO)cc23)c1` showed a cell proliferation of 43.4.

The compound `CC1(C)CCC(c2ccc(Cl)cc2)=C(CN2CCN(c3ccc(C(=O)NS(=O)(=O)c4ccc(N[C@H](CCN5CCOCC5)CSc5ccccc5)c(S(=O)(=O)C(F)(F)F)c4)cc3)CC2)C1` [ABT-263 (Navitoclax)] gave a cell proliferation of 62.4.

As to `COc1ccc(-c2ccc3c(N4CCOCC4)nc(N4C[C@@H](C)O[C@@H](C)C4)nc3n2)cc1CO`, the cell proliferation was 46.8.

As for `CCN(CC)CCCC(C)Nc1ccnc2cc(Cl)ccc12` (centres undefined) [Chloroquine Phosphate], the cell proliferation amounted to 104.

A further assay relates to U2932 TK216-resistant clone 3. Described as above. The note with it: 50 nM; 72 h. In a few lines:
as §1
In the case of `O=C(NCc1ccncc1)C12CC3CC(C1)CC(c1ccc(Cl)cc1)(C3)C2`, the cell proliferation came out at 105.

As to `Cc1csc(-c2nnc(Nc3ccc(Oc4ncccc4-c4ccnc(N)n4)cc3)c3ccccc23)c1`, the cell proliferation worked out at 80.5.

The compound `CCS(=O)(=O)N1CC(CC#N)(n2cc(-c3ncnc4[nH]ccc34)cn2)C1` gave a cell proliferation of 111.

On to `COc1ccc(-c2ccc3c(N4CCOC[C@@H]4C)nc(N4CCOC[C@@H]4C)nc3n2)cc1CO`, for which the cell proliferation came out at 75.1.

As to `CCOc1ccc(Cc2cc([C@@H]3O[C@H](CO)[C@@H](O)[C@H](O)[C@H]3O)ccc2Cl)cc1` [Dapagliflozin], the cell proliferation worked out at 101.

Take `CC(=O)O[C@@]12CO[C@@H]1C[C@H](O)[C@@]1(C)C(=O)[C@H](O)C3=C(C)[C@@H](OC(=O)[C@H](O)[C@@H](NC(=O)OC(C)(C)C)c4ccccc4)C[C@@](O)([C@@H](OC(=O)c4ccccc4)[C@H]21)C3(C)C` [Docetaxel]: the cell proliferation was determined as 5.58.

`O=C(Nc1cccc(Nc2ncc(Br)c(NCCc3cnc[nH]3)n2)c1)N1CCCC1` showed a cell proliferation of 103.

Compound `Nc1ccccc1NC(=O)c1ccc(CNC(=O)OCc2cccnc2)cc1` [Entinostat (MS-275)] yielded a cell proliferation of 88.2.

`CC1(C)CCC(CN2CCN(c3ccc(C(=O)NS(=O)(=O)c4ccc(NCC5CCOCC5)c([N+](=O)[O-])c4)c(Oc4cnc5[nH]ccc5c4)c3)CC2)=C(c2ccc(Cl)cc2)C1`: the cell proliferation stood at 84.4.

The compound `O=C(O)C(Cc1c[nH]c2ccccc12)N1C(=O)c2ccccc2C1=O` (centres undefined) came in with a cell proliferation of 99.2.

In the case of `Cc1cnc(-c2ccccc2C(C)C)nc1NCc1ccc(-n2ccnn2)cc1`, the cell proliferation is 105.

With `CCc1ccc(/C=C2/SC(=S)NC2=O)cc1`, the cell proliferation amounted to 102.

Compound `O=C(Cc1ccc(-c2ccc(OCCN3CCOCC3)cc2)cn1)NCc1ccccc1` gave a cell proliferation of 20.3.

`C/C(=C\C(=O)Nc1ccccc1C(=O)O)c1ccc2ccccc2c1` registered a cell proliferation of 109.

In turn, `CN1CCC(CNc2ccc3ncc(-c4cccc(OC(F)(F)F)c4)n3n2)CC1` [SGI-1776 free base] had a cell proliferation of 105.

As to `Cc1cn([C@H]2O[C@@H](CO)[C@H](O)[C@H]2F)c(=O)[nH]c1=O` [Clevudine], the cell proliferation stood at 96.2.

Regarding `CNC(=O)c1cccc(-c2ccc3c(N4CCOC[C@@H]4C)nc(N4CCOC[C@@H]4C)nc3n2)c1`, the cell proliferation amounted to 93.8.

`CCCCCCCCc1ccc(CCC(N)(CO)CO)cc1` [Fingolimod (FTY720) HCl] yielded a cell proliferation of 99.6.

`COC1=CC(c2cc3ccccc3[nH]2)=N/C1=C\c1[nH]c(C)cc1C` [Obatoclax Mesylate (GX15-070)] returned a cell proliferation of 102.

Consider `O=c1[nH]nc(Sc2ncc([N+](=O)[O-])s2)n1-c1ccc2c(c1)OCCO2`, for which the cell proliferation was found to be 102.

In the case of `CN(NC(=O)CC(=O)NN(C)C(=S)c1ccccc1)C(=S)c1ccccc1` [Elesclomol (STA-4783)], the cell proliferation is -0.901.

For the compound `C[C@@H]1CN(CC(=O)Nc2ccc3c(c2)Cc2cccc(-c4cc(=O)cc(N5CCOCC5)o4)c2S3)C[C@H](C)O1`, the cell proliferation was found to be 103.

Regarding `Nc1nc(F)nc2c1ncn2[C@@H]1O[C@H](COP(=O)(O)O)[C@@H](O)[C@@H]1O` [Fludarabine Phosphate], the cell proliferation was 103.

`CC/C(=C(\c1ccccc1)c1ccc(OCCN(C)C)cc1)c1ccccc1` [Tamoxifen Citrate] displayed a cell proliferation of 89.

Take `O=C(O)CC[C@H]1CC[C@@](c2cc(F)ccc2F)(S(=O)(=O)c2ccc(Cl)cc2)CC1`: the cell proliferation came out at 105.

Take `CCn1c2ccccc2c2cc(Nc3ccnc(NCCCN4CCOCC4)n3)ccc21`: the cell proliferation was found to be 74.8.

`O=C(/C=C\n1cnc(-c2cc(C(F)(F)F)cc(C(F)(F)F)c2)n1)NNc1cnccn1`: the cell proliferation was 58.9.

Compound `CCN(CC)CCNC(=O)c1c(C)[nH]c(/C=C2\C(=O)Nc3ccc(F)cc32)c1C` [Sunitinib Malate] yielded a cell proliferation of 99.4.

The compound `N#Cc1c(Oc2ccc(F)c(NC(=O)Cc3cccc(C(F)(F)F)c3)c2)ccc2nc(NC(=O)C3CC3)sc12` had a cell proliferation of 107.

`Cc1nc(C(=O)NCC(=O)O)c(O)c2ccc(Oc3ccccc3)cc12` had a cell proliferation of 104.

Take `C[C@H]1c2cccc(O)c2C(=O)C2=C(O)[C@]3(O)C(=O)C(C(N)=O)=C(O)[C@@H](N(C)C)[C@@H]3[C@@H](O)[C@@H]21` [Doxycycline Hyclate]: the cell proliferation amounted to 102.

In turn, `CS(=O)(=O)c1ccc(C(=O)Nc2ccc(Cl)c(-c3ccccn3)c2)c(Cl)c1` [Vismodegib (GDC-0449)] yielded a cell proliferation of 108.

Consider `NC(=O)c1ncn([C@@H]2O[C@H](CO)[C@@H](O)[C@H]2O)c1N` [Acadesine], for which the cell proliferation stood at 98.7.

As for `O=C(O)CCNc1cc(N2CCc3ccccc3CC2)nc(-c2ccccn2)n1`, the cell proliferation stood at 105.

As to `Oc1cccc(-c2nc(N3CCOCC3)c3oc4ncccc4c3n2)c1`, the cell proliferation worked out at 94.2.

The compound `C#Cc1cccc(Nc2ncnc3cc(OC)c(OCCCCCCC(=O)NO)cc23)c1` displayed a cell proliferation of 96.3.

Turning to `CC1(C)CCC(c2ccc(Cl)cc2)=C(CN2CCN(c3ccc(C(=O)NS(=O)(=O)c4ccc(N[C@H](CCN5CCOCC5)CSc5ccccc5)c(S(=O)(=O)C(F)(F)F)c4)cc3)CC2)C1` [ABT-263 (Navitoclax)], the cell proliferation came out at 99.4.

`COc1ccc(-c2ccc3c(N4CCOCC4)nc(N4C[C@@H](C)O[C@@H](C)C4)nc3n2)cc1CO` gave a cell proliferation of 98.9.

`CCN(CC)CCCC(C)Nc1ccnc2cc(Cl)ccc12` (centres undefined) [Chloroquine Phosphate] gave a cell proliferation of 116.
